In the supplement of paper PMC6555819:

Legend:
Experiment in all cases: PBM binding z-score (relative to random genomic background probes); higher = stronger binding; sequences stand for … in GC…GCGATTGACAGCGTAGAATGAAGG
[1] = tested on: FXR:RXRa (NR concentration 270 nM, RXRa partner concentration 90 nM)
Method in brief: (§1)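 Ligand-free nuclear receptor dimers were applied to custom Agilent 4×180K protein-binding microarrays whose double-stranded probes carried direct-repeat seeds, single-nucleotide variants, half-site ablations and random human genomic background sequences in 34-nt variable regions. Incubation lasted 1 h. Binding z-scores were computed against the random background probes from regression-normalized fluorescence.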

[2] = tested on: LXRa:RXRa (NR concentration 270 nM, RXRa partner concentration 90 nM)
Method in brief: as §1

[3] = tested on: LXRa homodimer (NR concentration 270 nM)
Method in brief: as §1

[4] = tested on: LXRb:RXRa (NR concentration 270 nM, RXRa partner concentration 90 nM)
Method in brief: as §1

[5] = tested on: LXRb homodimer (NR concentration 270 nM)
Method in brief: as §1

[6] = tested on: PPARa:RXRa (NR concentration 270 nM, RXRa partner concentration 90 nM)
Method in brief: as §1

[7] = tested on: PPARg:RXRa (NR concentration 180 nM, RXRa partner concentration 90 nM)
Method in brief: as §1

[8] = tested on: PPARg:RXRa 270nM:90nM, anti-RXR (NR concentration 270 nM, RXRa partner concentration 90 nM)
Method in brief: as §1

[9] = tested on: PPARg:RXRa 30nM:10nM, anti-RXR (NR concentration 30 nM, RXRa partner concentration 10 nM)
Method in brief: as §1

[10] = tested on: PPARg:RXRa 90nM:30nM, anti-RXR (NR concentration 90 nM, RXRa partner concentration 30 nM)
Method in brief: as §1

[11] = tested on: PPARg:RXRa DBDmut IVT, anti-RXR (DBD mutation: RXRa K156A/R161A, NR concentration 270 nM, RXRa partner concentration 90 nM)
Method in brief: as §1

[12] = tested on: PPARg:RXRa IVT, anti-PPARg (NR concentration 270 nM, RXRa partner concentration 90 nM)
Method in brief: as §1

[13] = tested on: PPARg DBDmut:RXRa IVT, anti-PPARg (DBD mutation: PPARg1 K132A/R137A, NR concentration 270 nM, RXRa partner concentration 90 nM)
Method in brief: as §1

[14] = tested on: PPARg DBDmut IVT, anti-PPARg (DBD mutation: PPARg1 K132A/R137A, NR concentration 270 nM)
Method in brief: as §1

[15] = tested on: PPARg homodimer (NR concentration 180 nM)
Method in brief: as §1

[16] = tested on: PXR:RXRa (NR concentration 270 nM, RXRa partner concentration 90 nM)
Method in brief: as §1

[17] = tested on: PXR homodimer (NR concentration 270 nM)
Method in brief: as §1

[18] = tested on: RARa:RXR (NR concentration 270 nM, RXRa partner concentration 90 nM)
Method in brief: as §1

[19] = tested on: RARa homodimer (NR concentration 270 nM)
Method in brief: as §1

[20] = tested on: RARb:RXRa (NR concentration 270 nM, RXRa partner concentration 90 nM)
Method in brief: as §1

Sequence | PBM binding z-score [1] | PBM binding z-score [2] | PBM binding z-score [3] | PBM binding z-score [4] | PBM binding z-score [5] | PBM binding z-score [6] | PBM binding z-score [7] | PBM binding z-score [8] | PBM binding z-score [9] | PBM binding z-score [10] | PBM binding z-score [11] | PBM binding z-score [12] | PBM binding z-score [13] | PBM binding z-score [14] | PBM binding z-score [15] | PBM binding z-score [16] | PBM binding z-score [17] | PBM binding z-score [18] | PBM binding z-score [19] | PBM binding z-score [20]
GGAACGAGGGCAAATTGATAGCAGAGTTTGATGG | 0.902 | 0.348 | -0.101 | 0.452 | -0.144 | 1.73 | 1.16 | 0.944 | 0.134 | 0.629 | 3.46 | 2.68 | 0.618 | -0.23 | 0.358 | 0.625 | 0.703 | 0.402 | -0.436 | 2.23
TCGAGTAGGCTACCAATGGGGCATTCAGCTTTCT | -0.523 | -0.102 | -1.06 | -0.127 | -1.18 | 0.0161 | -0.358 | 0.198 | 1.19 | 0.625 | 1.55 | 0.414 | -0.67 | -1.72 | -1.23 | -0.438 | -0.888 | -0.72 | -1.3 | -0.208
CCTTACGGGTCACTCCAGGTTATGGCATCGGAGT | 4.99 | 7.21 | 1.54 | 4.4 | -0.0375 | 4.24 | 3.15 | 3.76 | 0.907 | 2.67 | 2.6 | 3.76 | -0.451 | -0.505 | 1.71 | 4.55 | 0.182 | 3.46 | 0.437 | 3.78
CGTCCAAGGTAAAAGGTCAGTGAAGAGATGACGG | 3.59 | 3.34 | 0.701 | 3.27 | -0.538 | 5.23 | 6.53 | 6.49 | 4.59 | 6.15 | 0.99 | 3.62 | -0.145 | 0.215 | 2.6 | 3.83 | 0.564 | 5.16 | 1.15 | 4.44
CCTACTGGGCCATTCAAAGGTCATTGATCATATG | 3.24 | 4.61 | 6.31 | 4.29 | 0.576 | 4.43 | 3.07 | 4.03 | 1.44 | 3.35 | 4.67 | 4.81 | -0.127 | -0.542 | 2.61 | 5 | 2.28 | 5.19 | 0.686 | 3.72
TAGCCTAGGTCTTGGGCCAGTATACCACGCGAAC | -0.302 | -0.359 | -0.58 | -0.334 | -0.384 | -0.242 | 0.0651 | -0.286 | -0.619 | -0.51 | -0.718 | -0.4 | -0.0485 | -0.703 | -0.0751 | -0.448 | -0.379 | -0.298 | -0.982 | 0.162
ACTAGTTGGTCAGCTGAGGTCGCACACAATTCGG | 1.01 | 0.732 | 0.139 | 1.1 | 0.147 | 1.49 | 0.497 | 0.445 | -0.204 | 0.316 | 1.03 | 1.57 | 0.582 | 0.333 | 0.559 | 3.02 | 0.134 | 1.79 | -0.0842 | 1.91
TCTGCTAGGTCAACGATGGCCAGCTAATCTGCTA | 3.09 | 2.21 | -0.626 | 1.34 | -0.287 | 3 | 2.34 | 2.77 | 1.8 | 2.37 | 4.07 | 4.02 | 0.274 | -0.0746 | 0.165 | 0.871 | -1.29 | 1.9 | -0.648 | 3.94
